Each sequence was assayed against SLC25A25 (assay: pooled miR-30 sensor sort-seq; sequence = guide strand). Settings: shRNA.
Also: reference of the scale not given here.

Sequence | sensor-assay potency score (higher = more potent)
TATCTTGACTCCCAAGTCCCGC | -1.03
TTAAATGACAACTTCTAACGTC | 0.538
TCCACTGTGAACTCATCCGGGA | -0.99
TAAATGACAACTTCTAACGTCC | 0.0926
TAGACTGCAAGGTCGATGCCGG | -0.614
TTCTCGTAGACCACGTAGCTGA | -0.478
TAGTCTCTCCACTCGTTCCAGT | -0.705
AAATTCTTCAAAGTCTAGCTGC | 0.318
TTCCAGTCGATGGTCATCGTGC | -0.398
TTGAGCGTCTCGTAGACTGCAA | 0.033

What follows are sequences tested against SLC25A30 in the same assay as above. Settings: shRNA.

Sequence | sensor-assay potency score (higher = more potent)
TATCGGTAGAGTTTCATCTTCT | 0.16
TTCAATGAATAGTCGCTTCAAG | -0.455
TATCATTCCTCCTTGAATGGTG | -0.0231
TGTCTGTAACAAGCAATCCAGG | -1.42
TGTAGCCAGAACATCTGCCATC | -1.32
TAAGTGCCTATCTTGATGGTGC | 0.212
TAAATGTTCATGAAGTTGCCTA | -0.274
TTATCGGTAGAGTTTCATCTTC | -0.374
TTATAGAGAGCAAAAAACCCTT | -0.63
TTGCTTTGCGCTTGCATCCGAA | -1.2
TAGAGTTTCATCTTCTGGGCGT | 0.316

Each sequence was assayed against SLC25A38 in the same assay as above. Settings: shRNA.

Sequence | sensor-assay potency score (higher = more potent)
AAGAGTACAGCCAACATCCCAA | -0.0219
TTTGATAACATCCGCAGGTTGA | -0.428
TATATTTTTGGTCTGGTTGTAA | 0.16
TAACATAAGCGTTTCCACCGTG | 0.26
TATGAATTGATGACTCCTCTTT | 0.416
ATGAGTTTTGATAACATCCGCA | 0.0272
TAGGACTTCATCTTACTGCAGA | -0.516
TTGATGACTCCTCTTTTGGAGA | -1.04
TGAGTTTTGATAACATCCGCAG | -0.615
TTGAAAATAAGTGTCACTGCTT | 0.827
TATGAGTTTTGATAACATCCGC | -0.0581
ATAGGTGACATACAGACCCCTG | -0.876

These sequences were tested against SLC25A3 in the same assay as above. Settings: shRNA.

Sequence | sensor-assay potency score (higher = more potent)
TAAGTGTAACTGAGAATCCGTT | -0.605
TTGAGGACCAGAGAAGCACTGC | 0.0253
TATGGTATCTGTCTCATCCAGA | 0.075
TTGCACAAAAGACTCCAGCTAT | 0.0495
TTTTCTTTATTCAACACAGATA | -1.15
TTAAGTGTAACTGAGAATCCGT | 0.392
TACAAATGTTACAACCAGCTGC | 0.505

Source: the OligoGym collection
